Data taken from the OligoGym collection.
Note: reference of the scale not given here.

Each sequence was assayed against BZW1 (assay: pooled miR-30 sensor sort-seq; sequence = guide strand). Details: shRNA.
Work on TGAAACTCCTTCTTTAACCAAA yielded a sensor-assay potency score (higher = more potent) of -0.866. Sequence TTATCCATGCTGACTTTCCGAA has a sensor-assay potency score (higher = more potent) of -0.947. In the case of TAATACAGTCTTGAAACTGAGT, the sensor-assay potency score (higher = more potent) is reported as -0.709. TTAACTTGTTAAAAACCTGAGC showed a sensor-assay potency score (higher = more potent) of -0.612. AATAATACAGTCTTGAAACTGA showed a sensor-assay potency score (higher = more potent) of 0.296. Sequence TTTTCTAGTTTTAAAACGCTGG has a sensor-assay potency score (higher = more potent) of -0.34.

Each sequence was assayed against C10orf129 in the same assay as above. Details: shRNA.
Sequence AACTTCTTGAAATCCAACCACC has a sensor-assay potency score (higher = more potent) of -1.25. With TGTAGGTCTGCTTTGGAGGGGC the sensor-assay potency score (higher = more potent) was -0.275. In the case of TAGCTCTTATCTGACACCAGGA, the sensor-assay potency score (higher = more potent) is reported as -0.145. TTCTTGAAATCCAACCACCCAT gave a sensor-assay potency score (higher = more potent) of -0.764. For ATACTGGGAATACTCGACCATT, the sensor-assay potency score (higher = more potent) was -1.34. ATAGCTCTTATCTGACACCAGG showed a sensor-assay potency score (higher = more potent) of -1.02. With TCTTGAAATCCAACCACCCATC the sensor-assay potency score (higher = more potent) was -1.29. With TGACACAGAAACACACAGGCTC the sensor-assay potency score (higher = more potent) was 0.78. In the case of TACATCTCTGGATTTGCAGATA, the sensor-assay potency score (higher = more potent) is reported as -0.615. TTTAGAACAGTCTCAGGGCAGA gave a sensor-assay potency score (higher = more potent) of -0.497. AACTTGAATCAACTTCTTGAAA was tested, and the sensor-assay potency score (higher = more potent) was -1.71. TTATCTGACACCAGGAGCTTGG showed a sensor-assay potency score (higher = more potent) of -0.78.

What follows are sequences tested against C10orf27 in the same assay as above. Details: shRNA.
Sequence ATATCTTCGTTTTCTTCGGGGA has a sensor-assay potency score (higher = more potent) of -0.103. For TGATATCTTCGTTTTCTTCGGG, the sensor-assay potency score (higher = more potent) was 0.224. With TTGGATGTGGGTCACGTGCTGG the sensor-assay potency score (higher = more potent) was -0.839. Sequence TTCTTCTCCAGTTTCAGCTCAG has a sensor-assay potency score (higher = more potent) of -0.249. Work on TTTAGTAAGAGTTTTCACGGTA yielded a sensor-assay potency score (higher = more potent) of 0.259. For TTTCGCTTTTTGTAAAAGGTGA, the sensor-assay potency score (higher = more potent) was -0.648. In the case of TATCTTCGTTTTCTTCGGGGAT, the sensor-assay potency score (higher = more potent) is reported as -0.791. TAAAAGGTGATATCTTCGTTTT was tested, and the sensor-assay potency score (higher = more potent) was -1.08. In the case of TTCGATGTCTTCTTCTCTGTGT, the sensor-assay potency score (higher = more potent) is reported as 0.791. With TCGAAATCCACAATCCCTGGGA the sensor-assay potency score (higher = more potent) was 0.448. TTCTTCTCTGTGTTCTGGCTTG was tested, and the sensor-assay potency score (higher = more potent) was -0.353. In the case of TTTTGTAAAAGGTGATATCTTC, the sensor-assay potency score (higher = more potent) is reported as -0.0398.

What follows are sequences tested against C11orf49 in the same assay as above. Details: shRNA.
With TTGGCTAATATCTTCCCTGTTT the sensor-assay potency score (higher = more potent) was -0.438. In the case of TCGTCCATGAGCACAATCCTGG, the sensor-assay potency score (higher = more potent) is reported as -1.16. Sequence TAACACTAGGGTAAACCCCTGG has a sensor-assay potency score (higher = more potent) of -0.37. With TTCTCCAACAGGCCACAGCGGT the sensor-assay potency score (higher = more potent) was -1.61. AAATATTCAGTGAAGAACCTGG showed a sensor-assay potency score (higher = more potent) of 0.285. TTTCTGAGTGAGCTCCAGCGGG was tested, and the sensor-assay potency score (higher = more potent) was -0.907. With TAGCTATTAGACACAAAGGGGT the sensor-assay potency score (higher = more potent) was -0.34. Sequence TTCATGGTCAGCAAATCGCCAT has a sensor-assay potency score (higher = more potent) of -0.72. For TTTTGCAAGTGAAATCATCTTC, the sensor-assay potency score (higher = more potent) was 0.664. TTTCACATGTTTGTTTAGCTAT was tested, and the sensor-assay potency score (higher = more potent) was -0.281.
